Records with an inconclusive call do not appear. Active and inactive are the calls of the source. Rule for the calls: active = hit-call score of the fitted dose curve at least 0.9, where 1 is the maximum; inconclusive = response in the unintended direction; inactive = score below 0.9.

This test in a line: ACEA_ER_80hr: ACEA Biosciences xCELLigence Real-Time Cell Analysis on Estrogen Receptor Agonism for Proliferation (AID 2282667). Conditions: T47D proliferation, impedance (xCELLigence), 80 h. As to the method: ACEA_ER is a cell-based, single-readout assay that uses T47D, a human breast cell line, with measurements taken at 80 hours after chemical dosing in a 96-well plate, although TO2 (mc0.srcf) used a 384-well plate. Differences in plate size can be ignored given data normalization.ACEA_ER_80hr is one of two assay component(s) measured or calculated from the ACEA_ER assay. It is designed to make measurements of real-time cell-growth kinetics, a form of growth reporter, as detected with electrical impedance signals by Real-Time Cell Electrode Sensor (RT-CES) technology.Data from the assay component ACEA_ER_80hr was analyzed into 1 assay endpoint. This assay endpoint, ACEA_ER_80hr_Positive, was analyzed in the positive analysis fitting direction relative to DMSO as the negative control and baseline of activity. Using a type of growth reporter, measures of the cells for gain-of-signal activity can be used to understand the signaling at the pathway-level as they relate to the gene ESR1. Furthermore, this assay endpoint can be referred to as a primary readout, because this assay has produced multiple assay endpoints where this one serves a signaling function. To generalize the intended target to other relatable targets, this assay endpoint is annotated to the nuclear receptor intended target family, where the subfamily is steroidal.
The xCELLigence system Multi-E-Plate stations were used to measure the time-dependent response to chemicals. Each compound was tested in an eight-point, 1:4 serial dilution series starting at a maximum final concentration of 100 uM. A maximum starting concentration of 0.5% DMSO was present in the 100 uM chemical samples and was diluted along with the test article dilution series. The screen was performed in biological duplicate using two separate, 96-well, E-Plates 96 for each dilution series (n = 2). Positive controls (MG132 and E2) and a negative control (assay media) were tested in quadruplicate on each testing plate. […] Reference compounds were tested with 8 concentrations with 1:5 serial dilutions. All screening was carried out by ACEA Biosciences, Inc. (San Diego, CA). T-47D cells purchased from ATCC were maintained in RPMI1640 media supplemented with 10% characterized fetal bovine serum (FBS). […] Cells were then detached and seeded in E-Plates 96 in assay medium. After overnight monitoring of growth once every hour, compounds were added to […] cells and remained in the medium until the end of the experiment. Cellular responses were then recorded once every 5 min for the first 5 h, and once every hour for an additional 100 h.
Take `CC1(C)CC(N)CC(C)(CN)C1` (stereo not given): the compound was called inactive. As a reminder, the AC50 is the concentration at which the activity in the assay is half-maximal. Turning to `CCC(=O)OC/C=C(\C)CCC=C(C)C`, the AC50 was 91.6 nM (active).

Turning to `N#CCCCC(C#N)CCC#N` (stereo not given), the compound was called inactive. `CCCCCCCCOC(=O)c1ccc(O)cc1`: the AC50 was 521 nM (active). With `CC(=O)OC/C=C(C)/C=C/C=C(C)/C=C/C1=C(C)CCCC1(C)C`, the compound was called inactive. Same read-out and setting: next, `CC1=CCC(C(C)C)=CC1`: “inactive”. For `NC(N)=S`, the concentration at half-maximal activity (AC50) is 1290 nM (active).

As to `CCCCCCOC(C)=O`, the compound was called inactive. Still for that read-out and setting: next, `[O-]/[N+](=N\O)c1ccccc1`: “inactive”.

With `COc1ccccc1O`, the compound was classed as inactive.

Take `CC/C=C/CCCCCCCCCCOC(C)=O`: the result was inactive.

In the case of `CCOCC(C)O` (stereo not given), the outcome was inactive.

`C=C1CC/C=C(\C)CC[C@@H]2[C@@H]1CC2(C)C`: the outcome was inactive. `CCCCCC(=O)O[C@]1(C(C)=O)CC[C@H]2[C@@H]3CCC4=CC(=O)CC[C@]4(C)[C@H]3CC[C@@]21C`: the AC50 is 5.01 nM (active). In the case of `c1ccc2scnc2c1`, the compound was called inactive. Still for that read-out and setting: next, `CC(=O)c1ccc2ccccc2c1`: “inactive”. Still for that read-out and setting: under `CC(=O)Nc1cc(S(=O)(=O)O)cc2cc(S(=O)(=O)O)c(N=Nc3ccccc3)c(O)c12` stands “inactive”; under `NC(=O)NC(N)=O`, “inactive”; under `C=C(C)CCCC(C)CCO` (stereo not given), “inactive”. Still for that read-out and setting: under `CCCCC1CCCCC(=O)O1` (stereo not given) stands “inactive”. `CC(C)C(=O)c1ccccc1`: the compound was called inactive. As for `c1ccc(OCCOc2ccccc2)cc1`, the outcome was inactive. The same measure, in the same setting: under `O=C(C=Cc1ccccc1)OCCCc1ccccc1` stands “inactive”. Regarding `CC(=N[Si](C)(C)C)O[Si](C)(C)C`, the AC50 is 60.3 nM (active). The same measure, in the same setting: next, `c1ccc(-c2nn[nH]n2)cc1`: 26.1 nM (active); `NCCCOCCOCCOCCCN`: 10200 nM (active). For `CC(=O)OC(C)(C)C`, the compound was classed as inactive. Same read-out and setting: under `O=C(O)c1ccco1` stands “inactive”; under `CCCCCCCC1CCCC1=O` (stereo not given), “inactive”; under `CCCCOC(=O)C(C)OC(=O)CCC` (stereo not given), “inactive”. As to `NCCN1CCNCC1`, the AC50 was 10800 nM (active). Regarding `NNC(=O)OCc1ccccc1`, the compound was classed as inactive. With `FC(F)(F)c1ccc(Cl)c(Cl)c1`, the compound was called inactive. Same read-out and setting: next, `CC/C=C\C#N`: “inactive”; `CC1=CC(C)C(C=O)C(C)C1` (stereo not given) (tested in a mixture with another compound): “inactive”.

Regarding `CCCCOCCOCCOCCO`, the compound was called inactive. As for `CC1=C(C=O)C(C)(C)CCC1`, the AC50 was 3650 nM (active).

For `CCCCCCCCCO`, the compound was called inactive. Turning to `CCC(CC)CO`, the result was inactive. On the same count and under the same terms, under `Cc1cccc(C)c1` stands “inactive”.

The values are drawn from PubChem BioAssay (EPA / NIEHS).
